Laboratory results reported in PubChem BioAssay (Tox21).
Inconclusive results are not listed. Active and inactive are the calls of the source. Unless noted, calls follow the shape of the dose curve; as a rule, active = well fitted curve in the direction sought with a large enough effect in the repeat runs; inconclusive = weak or mixed curves; inactive = no such curve, though single readings can be large; an effect the other way counts as inactive or inconclusive.

What was measured:
[1] = qHTS assay for small molecule agonists of the p53 signaling pathway (AID 651631; calls by dose curve; also: nearly all actives have a fitted effect of over 15% in size)
Outline: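 HCT-116 p53RE-bla reporter line, 16 h compound treatment at 37 °C, then fluorescence after 2 h with B/G FRET substrate.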

[2] = qHTS assay for small molecules that induce genotoxicity in human embryonic kidney cells expressing luciferase-tagged ATAD5 (AID 651632); also: nearly all actives have a fitted effect of over 15% in size
Outline: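 Increased luciferase signal from ATAD5-tagged reporter cells indicates DNA-damage-driven ATAD5 induction. HEK293T cells are treated for 16 hr at 37C before detection with Amplite.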

[3] = qHTS assay for small molecules that induce genotoxicity in human embryonic kidney cells expressing luciferase-tagged ATAD5 - cell viability (AID 651634; calls by dose curve; also: nearly all actives have a fitted effect of over 25% in size)
Outline: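 Cytotoxicity counterscreen in HEK293T cells bearing an ATAD5-luciferase reporter: live-cell protease activity measured by CellTiter-Fluor fluorescence after 15.5 hr compound exposure.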

[4] = qHTS assay for small molecule disruptors of the mitochondrial membrane potential - cell viability (AID 720634; calls by dose curve;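 also: human HepG2 liver cancer cells; series mostly up to about 83 µM; nearly all actives have a fitted effect of over 20% in size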)
Outline: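 After overnight attachment at 37 C, HepG2 cells received compound or DMSO vehicle for 1 hr. Viability is then taken from ATP-driven luminescence following a 30 min room-temperature CellTiter-Glo step.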

[5] = qHTS assay for small molecule disruptors of the mitochondrial membrane potential (AID 720635)
Outline: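 Mitochondrial membrane potential tracked with Mito-MPS dye, red aggregates (ex 540/em 590 nm) against green monomers (ex 490/em 535 nm). Compound treatment 1 hr at 37C, dye 30 min in HepG2.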

[6] = qHTS assay to test for compound auto fluorescence at 590 nm (red) in HepG2 cells (AID 720674)
Outline: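 1 hr compound incubation on HepG2 cells, 37 C, 5% CO2; plate read ex 540 nm / em 590 nm; intensities reported as Rose Bengal sodium equivalents.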

[7] = qHTS assay to test for compound auto fluorescence at 535 nm (green) in HepG2 cells (AID 720675)
[8] = qHTS assay to test for compound auto fluorescence at 460 nm (blue) in HEK293 cells (AID 720678)
Outline: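 Blue read-out at excitation 405 nm and emission 460 nm follows overnight compound exposure of HEK293 cells at 37C in 5% CO2. Activity is given as auto fluorescence equivalency to triamterene.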

[9] = qHTS assay to test for compound auto fluorescence at 590 nm (red) in HEK293 cells (AID 720679)
Outline: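 Red channel, Ex/Em 540/590nm; signal expressed as equivalency to Rose Bengal sodium. HEK293, 2,000 cells/well, 10% dialyzed FBS; 23 nL compound pinned after 4-5 hr attachment; overnight 37C/5% CO2 before reading.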

[10] = qHTS assay to test for compound auto fluorescence at 535 nm (green) in HEK293 cells (AID 720680)
[11] = qHTS assay to test for compound auto fluorescence at 460 nm (blue) in HEK293 cell free culture (AID 720681)
Outline: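 Blue fluorescence (Ex 405/Em 460 nm, triamterene-equivalent) was read immediately after pin transfer of compound or DMSO into medium (DMEM, 10% FBS) without cells.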

[12] = qHTS assay to test for compound auto fluorescence at 535 nm (green) in HEK293 cell free culture (AID 720682)
Outline: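 Steps: dispense DMEM/10% FBS into empty wells; pin in compound or DMSO; measure fluorescence at 485/535 nm. Values are fluorescein equivalents.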

[13] = qHTS assay to test for compound auto fluorescence at 590 nm (red) in HEK293 cell free culture (AID 720683)
Outline: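 Red-channel autofluorescence of compounds in culture medium (DMEM, 10% FBS), no cells, measured at 540/590 nm. Rose Bengal sodium is the reference fluorophore for equivalence.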

[14] = qHTS assay to test for compound auto fluorescence at 590 nm (red) in HepG2 cell free culture (AID 720684)
Outline: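 Plate contents were MEM with 10% FBS plus test compound or DMSO, no cells. Fluorescence was recorded with 540 nm excitation and 590 nm emission.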

[15] = qHTS assay to test for compound auto fluorescence at 460 nm (blue) in HepG2 cell free culture (AID 720685)
Outline: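 Compound (23 nL) or DMSO pinned into cell-free MEM with 10% FBS; blue fluorescence read at 405/460 nm excitation/emission, expressed as auto-fluorescence equivalency to triamterene.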

[16] = qHTS assay to test for compound auto fluorescence at 535 nm (green) in HepG2 cell free culture (AID 720686)
[17] = qHTS assay to test for compound auto fluorescence at 460 nm (blue) in HepG2 cells (AID 720687)
Outline: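 Blue-channel autofluorescence (Ex/Em 405/460 nm, triamterene-equivalent) was measured after 1 hr compound exposure at 37 C, 5% CO2. Cells were HepG2, plated overnight at 37 C in MEM plus 10% FBS.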

[18] = target: Glucocorticoid receptor (Homo sapiens) (UniProt P04150); experiment: qHTS assay to identify small molecule agonists of the glucocorticoid receptor (GR) signaling pathway (AID 720691; active = well fitted activation curve with a large enough effect in the signal ratio in the repeat runs, not every such curve was filed as active; the % refers to the signal ratio)
Glucocorticoid receptor (Homo sapiens), sequence (P04150 whole entry, looked up): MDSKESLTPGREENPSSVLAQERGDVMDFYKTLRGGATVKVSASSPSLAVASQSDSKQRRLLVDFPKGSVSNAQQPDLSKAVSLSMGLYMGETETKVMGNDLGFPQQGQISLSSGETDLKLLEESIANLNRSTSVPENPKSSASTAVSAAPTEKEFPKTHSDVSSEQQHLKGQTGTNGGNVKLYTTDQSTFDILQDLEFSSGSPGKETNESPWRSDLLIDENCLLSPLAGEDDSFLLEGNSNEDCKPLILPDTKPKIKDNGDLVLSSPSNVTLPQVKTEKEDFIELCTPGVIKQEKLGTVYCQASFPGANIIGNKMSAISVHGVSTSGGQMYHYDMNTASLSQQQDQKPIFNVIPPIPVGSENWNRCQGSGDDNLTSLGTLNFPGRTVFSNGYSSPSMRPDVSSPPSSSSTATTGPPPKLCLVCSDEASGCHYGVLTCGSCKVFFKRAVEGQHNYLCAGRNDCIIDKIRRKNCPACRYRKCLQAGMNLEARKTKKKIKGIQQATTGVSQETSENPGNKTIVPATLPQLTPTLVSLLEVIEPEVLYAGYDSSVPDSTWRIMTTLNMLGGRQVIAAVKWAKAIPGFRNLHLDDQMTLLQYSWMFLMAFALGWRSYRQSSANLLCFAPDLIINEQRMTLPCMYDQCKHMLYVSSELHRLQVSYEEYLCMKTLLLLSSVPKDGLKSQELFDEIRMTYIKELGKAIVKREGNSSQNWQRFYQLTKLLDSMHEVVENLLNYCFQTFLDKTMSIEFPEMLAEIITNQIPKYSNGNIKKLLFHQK
Outline: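 Agonist mode in a HeLa line carrying a GRE-controlled beta-lactamase reporter. Compounds act for 18 h at 37 C before a 2 h room-temperature FRET substrate step and fluorescence reading.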

[19] = target: Glucocorticoid receptor (Homo sapiens) (UniProt P04150); experiment: qHTS assay to identify small molecule antagonists of the glucocorticoid receptor (GR) signaling pathway (AID 720692; active = well fitted inhibition curve with a large enough effect in the signal ratio in the repeat runs, not every such curve was filed as active; the % refers to the signal ratio)
Outline: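 Cells plated, rested 4 h at 37 C/5% CO2; compounds in DMSO pin-transferred; dexamethasone added to 5 nM final; 18 h at 37 C; B/G FRET substrate added, 2 h room temperature; fluorescence measured.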

[20] = qHTS assay to identify small molecule antagonists of the glucocorticoid receptor (GR) signaling pathway - cell viability counter screen (AID 720693); also: nearly all actives have a fitted effect of over 55% in size
[21] = qHTS assay for identifying genotoxic compounds that show differential cytotoxicity against isogenic chicken DT40 cell lines with known DNA damage response pathways - wild type cell line (AID 743012); also: nearly all actives have a fitted effect of over 60% in size
Outline: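 Cells (DT40 wild type, 300/well) are treated with DMSO-dissolved compounds after a ~0.5 h pre-incubation and kept 40 h at 37 C/5% CO2. Viability is then measured by CellTiter-Glo luminescence following 30 min at room temperature.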

[22] = qHTS assay for identifying genotoxic compounds that show differential cytotoxicity against isogenic chicken DT40 cell lines with known DNA damage response pathways - Rev3 mutant cell line (AID 743014); also: nearly all actives have a fitted effect of over 55% in size
[23] = qHTS assay for identifying genotoxic compounds that show differential cytotoxicity against isogenic chicken DT40 cell lines with known DNA damage response pathways - Rad54/Ku70 mutant cell line (AID 743015); also: nearly all actives have a fitted effect of over 60% in size

Measured: Potency

CCCN1CCC[C@H](c2cccc(O)c2)C1
inactive: all assays above
